Measured values from PubChem BioAssay (NCATS).
Records with an inconclusive call do not appear. Activity calls are given as the source filed them. Calls come from the whole dose curve; as a rule, active = well fitted inhibition curve with a large enough effect; inconclusive = small, poorly fitted or top-dose-only effect; inactive = flat fitted curve, though single readings scatter. *1 amine or outer side, *2 acyl side, *3 side chain or, on linkers, in order; H or OH if unused. Where a SMILES comes first, the peptide text is derived from it. Bridges are numbered along the chain shown (N, C = ends). [ ]: non-standard residue; d: D form. The star is where a group is joined. ξ: configuration not given here. X10 = NC1=NCCC(C(N[*:1])C(=O)[*:2])N1; ΔAla(3-NHCONH2) = NC(=O)NC=C(N)C(=O)O; ξβ3hOrn = NCCCC(N)CC(=O)*; Dap = NC[CH](N)C(=O)O

test system: CRL-7250; test: Cytotoxic Profiling of Annotated Libraries Using Quantitative High-Throughput Screening (AID 1296008); conditions: Five cell lines viability, CellTiter-Glo ATP luminescence, 48-72 h; max response: hits give low values; note: nearly all actives have a fitted effect of over 60% in size
How it was run: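 Cytotoxicity was measured as CellTiter-Glo ATP luminescence, read after 10 min at room temperature. Compound treatment of the cells lasted 48 or 72 hr at 37 degrees Celsius in a qHTS format.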
% is set by controls: 0 for no effect and ±100 for the full control effect; potency is the fitted concentration of half-maximal effect.

| SMILES | max response | outcome | Potency |
| --- | --- | --- | --- |
| CC(C)C[C@@H]1[C@H](c2ccccc2)OC(=O)N1CCCN1CCCCCC1 | -2.82% (inactive) | – | – |
| CCCCC(CC)CNC(=O)CC(C)OC(=O)CCC(=O)O (configuration not stated) | -4.08% (inactive) | – | – |
| CN1C(=O)CC(C)(c2ccccc2)C1=O (configuration not stated) | -0.376% (inactive) | – | – |
| NCCCC(N)CC(=O)NCC1NC(=O)C(CO)NC(=O)C(N)CNC(=O)C(C2CCN=C(N)N2)NC(=O)C(=CNC(N)=O)NC1=O (stereo not drawn) (H-[Dap]S[Dap](ξβ3hOrn)[ΔAla(3-NHCONH2)][X10]; lactam 1-C; configuration not given here) | -12.1% (inactive) | – | – |
| Cc1cc(O)c2c(O)c3c(O)cccc3cc2c1 | – | inactive | – |
| CCCCCOc1ccc(C2SC(=O)NC2=O)cc1OCC (configuration not stated) | -3.49% (inactive) | – | – |
| CC(=O)OCC[N+](C)(C)C | -0.18% (inactive) | – | – |
| N=C(N)c1ccc(OCCCOc2ccc(C(=N)N)cc2)cc1 | 2.23% (inactive) | – | – |
| COc1ccc(/C(C)=C/C(=O)O)c(OC)c1 | 0.36% (inactive) | – | – |
| O=C(OCC(COC(=O)c1cccnc1)(COC(=O)c1cccnc1)COC(=O)c1cccnc1)c1cccnc1 | – | inactive | – |
| NS(=O)(=O)c1ccc(N2CCCCS2(=O)=O)cc1 | -11.1% (inactive) | – | – |
| CO/N=C(\C(=O)O)c1csc(NC(=O)CCl)n1 | – | inactive | – |
| O=C1Cc2cc(Cl)ccc2N1 | -11.6% (inactive) | – | – |
| C=CC[N+]1([C@H]2C[C@H]3[C@@H]4CC[C@H]5C[C@H](OC(C)=O)[C@@H](N6CCCCC6)C[C@]5(C)[C@H]4CC[C@]3(C)[C@H]2OC(=O)CC)CCCCC1 | -0.558% (inactive) | – | – |
| C#CC(C)(CC)OC(=O)c1ccccc1C(=O)O (configuration not stated) | -9.5% (inactive) | – | – |
| O=C(O)c1cn(C2CC2)c2cc(Cl)c(F)cc2c1=O | – | inactive | – |
| CC(=O)O[C@H]1CC[C@@]2(C)C(=CC[C@@H]3[C@@H]2CC[C@]2(C)C(C(C)=O)=CC[C@@H]32)C1 | -17.3% (inactive) | – | – |
| Cc1nn(-c2ccccc2)c(C)c1/C=N/N1CCN(Cc2ccccc2)CC1 | 4.78% (inactive) | – | – |
| CC(C)Cc1ccc(C(C)C(=O)OCc2ccccn2)cc1 (configuration not stated) | -2.57% (inactive) | – | – |

| SMILES | max response | outcome | Potency |
| --- | --- | --- | --- |
| CO/N=C(/C(=O)N[C@@H]1C(=O)N2C(C(=O)O)=C(Cn3nnc(C)n3)CS[C@H]12)c1csc(N)n1 | 4.76% (inactive) | – | – |
| N[C@@H](Cc1cc(I)c(O)c(I)c1)C(=O)O | 1.61% (inactive) | – | – |
| CC(C)C(=O)Nc1cccc(C(F)(F)F)c1 | 3.59% (inactive) | – | – |
| COC(=O)c1cc(Cl)ccc1OC | -7.71% (inactive) | – | – |
| OC1(c2ccccc2)CCNCC1 | 0.914% (inactive) | – | – |
| CC(C)OC(=O)c1cc2c(OCC(O)CNC(C)(C)C)cccc2[nH]1 (configuration not stated) | -22.1% (inactive) | – | – |
| CC(C)(C)C1CCC(CC2=C(O)c3ccccc3C(=O)C2=O)CC1 (configuration not stated) | -5.3% (inactive) | – | – |
| Oc1ccccc1-c1nnco1 | – | inactive | – |
| CC(C)(Oc1ccc(Cl)cc1)C(=O)OCCCOC(=O)C(C)(C)Oc1ccc(Cl)cc1 | -5.16% (inactive) | – | – |
| CCOC(=O)C(=O)c1csc(NC=O)n1 | -5.63% (inactive) | – | – |
| CC(=O)Oc1ccc(C2(c3ccc(OC(C)=O)cc3)Oc3ccccc3NC2=O)cc1 | – | – | 8.41 µM (active) |
| O=C(c1cc(O)c(O)c(O)c1)c1ccc(O)c(O)c1O | -19.4% (inactive) | – | – |
| O=c1[nH]sc2cc(Cl)ccc12 | -108% (inactive) | – | – |
| CCCC(=O)c1cc(O)c(O)cc1O | -22.6% (inactive) | – | – |
| CSc1ccc(/C=C2/C(C)=C(CC(=O)O)c3cc(F)ccc32)cc1 | – | inactive | – |
| N#Cc1cc(NC(=O)C(=O)O)c(Cl)c(NC(=O)C(=O)O)c1 | – | inactive | – |
| CCOC(=O)c1ccc(NC(=O)CN2CCCCC2)cc1 | -6.82% (inactive) | – | – |
| Cc1sccc1Br | -9.55% (inactive) | – | – |
